Shown are actives, neighbours in structure and some others; about 4.5% of the full set was active somewhere.
FXN GAA850 act: increases GAA850 frataxin promoter reporter activity; HEK293 lucGAA850 FXN promoter luciferase reporter, 24 h; percent of 10 µM SAHA response; activation, % at 6 µM; 360,000 compounds, 0.56% hits; AID 540364;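 active = activation above the average of all compounds screened plus 3 SD, cutoff fixed separately per campaign, cut at about 7.5% in these data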;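 note: 0% = DMSO wells and 100% = 10 µM SAHA wells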
DAX1 inh-1: inhibits human nuclear receptor DAX1 | 340,000 compounds, 0.99% hits | HEK293 Gal4-DAX1 luciferase reporter, luminescence | P51843 | inhibition, % at 6.75 µM;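 active = inhibition above the mean over all tested compounds plus 3 SD, cut at about 4.2% in these data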;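 note: 0% = DAX1-transfected cells with DMSO and 100% = empty-vector control cells with DMSO; inhibition shows as a rise in luminescence from relieved DAX1 repression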
Target sequence (P51843 207-470 limits assumed): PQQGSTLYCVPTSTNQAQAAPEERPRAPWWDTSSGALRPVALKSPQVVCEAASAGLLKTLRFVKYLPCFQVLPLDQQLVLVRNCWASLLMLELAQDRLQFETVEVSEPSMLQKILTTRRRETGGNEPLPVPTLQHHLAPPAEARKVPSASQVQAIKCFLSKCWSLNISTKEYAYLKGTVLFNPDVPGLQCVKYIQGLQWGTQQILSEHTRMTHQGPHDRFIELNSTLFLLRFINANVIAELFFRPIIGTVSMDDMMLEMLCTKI
hgDAF-12 ag: agonists of H. glycines DAF-12 nuclear receptor; activation, % at 6.8 µM; 370,000 compounds, 1.8% hits; HEK293 GAL4-hgDAF12 UAS-luciferase reporter, agonist luminescence; normalized to butyrate control;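 active = activation above a cutoff set at the mean of all screened compounds plus 3 SD, cut at about 10% in these data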;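 note: 0% = DMSO wells and 100% = sodium butyrate wells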
ssDAF-12 act: S. stercoralis DAF-12 activation, primary screen | HEK293 ssDAF-12/GRIP1 lit1-tk-luc reporter, luminescence; % of 3 µM dafachronic acid response | 370,000 compounds, 1% hits | activation, % at 6.8 µM;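 active = activation above the mean over all tested compounds plus 3 SD, cut at about 0.9% in these data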;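 note: 0% = DMSO-only wells and 100% = 3 µM delta7-dafachronic acid wells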
DAX1 inh-2: DAX1 (NR0B1) inhibition, primary screen; HEK293T StAR-luciferase reporter, SF-1/DAX-1 repression relief; inhibition, % at 6.8 µM; 370,000 compounds, 1.1% hits;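 active = inhibition above the mean over all tested compounds plus 3 SD, cut at about 3.6% in these data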;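 note: 0% = DAX-1 cells with DMSO and 100% = cells lacking DAX-1 with DMSO; higher inhibition means more luminescence from relief of DAX-1 repression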
hcDAF12 agonist: activators of H. contortus DAF-12 nuclear receptor. HEK293 hcDAF-12 lit1-tk-luc reporter, luminescence; 0% DMSO, 100% Δ7-dafachronic acid. activation, % at 6.8 µM. 370,000 compounds, 1.4% hits;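 active = activation above the mean of all tested compounds plus 3 SD, cut at about 5.5% in these data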;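 note: 100% = response to 3 µM Δ7-dafachronic acid high control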
DAX1 conf: NR0B1 (human) inhibition, confirmation; 2,400 compounds, 87% hits; HEK293T StAR-promoter luciferase reporter, SF-1/DAX-1 repression; shares compounds with DAX1 inh-2; AID 652134; inhibition, % at 6.8 µM;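 active = inhibition above the average of every tested compound plus 3 SD, cut at about 3.8% in these data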;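 note: 0% = DAX-1 cells with DMSO and 100% = no DAX-1 control cells with DMSO; active compounds raise luminescence by relieving repression of the StAR reporter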
SF1 AF2mut Luc: nonselective inhibitor or artifact in SF-1 mutant DAX1 counter-screen; shares compounds with DAX1 inh-2; HEK293 StAR-luciferase, SF-1 AF2 mutant, luminescence; inhibition, % at 6.8 µM; 2,400 compounds, 78% hits; AID 652136;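 active = inhibition above the mean of all tested compounds plus 3 SD, cut at about 3% in these data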;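 note: 0% = DAX-1 transfected cells with DMSO and 100% = cells without DAX-1 with DMSO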
LXR ag: counter-screen for hcDAF-12 agonists: agonists of human LXR-beta; 3,400 tested, under 10 active; HEK293 Gal4-LXR tk-luc reporter, luminescence, 24 h; normalized: DMSO 0%, positive control 100%; activation, % at 6.8 µM; shares compounds with hcDAF12 agonist; AID 743027;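 active = mean percent activation of the reporter above a cutoff set as the average over tested compounds plus their standard deviation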
hcDAF12 ag: confirmation of H. contortus DAF-12 agonists; HEK293 hcDAF-12 lit1-tk-luc reporter, luminescence; % of Δ7-dafachronic acid response; activation, % at 6.8 µM; shares compounds with hcDAF12 agonist; 3,400 compounds, 61% hits;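 active = mean activation across triplicate tests above the threshold derived from the earlier primary screen, cut at about 5.5% in these data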;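 note: 0% = DMSO only wells and 100% = 3 µM Δ7-dafachronic acid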
hgDAF12 ag: confirmation of H. glycines DAF-12 agonists; shares compounds with hgDAF-12 ag; HEK293 GAL4-hgDAF12 luciferase reporter, agonist mode; percent of butyrate response; activation, % at 6.8 µM; 3,300 compounds, 80% hits; AID 743050;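 active = mean activation over triplicate wells above the hit cutoff derived from the earlier primary screen, cut at about 11% in these data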;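 note: 0% = DMSO low control and 100% = 2 mM sodium butyrate high control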
LXR ag 2: counter-screen for DAF-12 agonists: agonists of human LXR-beta; shares compounds with hgDAF-12 ag; HEK293 Gal4-LXR luciferase reporter, 24 h; activation, % at 6.8 µM; 3,300 tested, under 10 active;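 active = mean activation of the triplicate above a set limit carried over from the primary screen, none filed active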
* marks the source's active call; other numbers are inactive results.

How did O=C(CN1CCC(C(=O)c2ccc3c(c2)OCCO3)CC1)Nc1ccccc1C(F)(F)F do in these assays?
FXN GAA850 act: -0.9; DAX1 inh-1: -0.2; hgDAF-12 ag: -2.5; ssDAF-12 act: -0.9; DAX1 inh-2: -0.2; hcDAF12 agonist: -2.8

What do the screens show for `CC(=O)NC(=S)Nc1ccc(NC(=S)NC(=O)/C=C/c2ccco2)cc1`?
FXN GAA850 act: 2.8; DAX1 inh-1: -1.4; hgDAF-12 ag: 0.1; ssDAF-12 act: -1.7; DAX1 inh-2: -0.2; hcDAF12 agonist: -1.4

Results for Cn1nnnc1SCC(=O)Nc1ccc2c(c1)OCCO2 ?
FXN GAA850 act: 4.2; DAX1 inh-1: 4.0; hgDAF-12 ag: 14.9*; ssDAF-12 act: 0.2; DAX1 inh-2: 6.5*; hcDAF12 agonist: 3.1; DAX1 conf: 8.2*; SF1 AF2mut Luc: 2.6; hgDAF12 ag: 13.7*; LXR ag 2: 0.7

Results for O=C(NCc1ccccc1)C1Cc2ccccc2CN1C(=O)c1ccco1 (stereo not given) ?
FXN GAA850 act: 0.1; DAX1 inh-1: 0.6; hgDAF-12 ag: 2.6; ssDAF-12 act: -1.1; DAX1 inh-2: -0.1; hcDAF12 agonist: 1.5

How did CCCc1nc2c3ccccc3ccn2c1Cc1ccc(C)cc1 do in these assays?
hgDAF-12 ag: 17.5*; ssDAF-12 act: 2.3*; DAX1 inh-2: 6.0*; hcDAF12 agonist: 11.6*; DAX1 conf: 8.0*; SF1 AF2mut Luc: 4.3*; LXR ag: 0.9; hcDAF12 ag: 13.0*; hgDAF12 ag: 11.2*; LXR ag 2: 0.6

Results for Cn1c(/N=C(\N)c2ccccc2)nc2ccccc21 ?
FXN GAA850 act: 3.1; DAX1 inh-1: 4.5*; hgDAF-12 ag: 20.8*; ssDAF-12 act: 1.7*; DAX1 inh-2: 8.4*; hcDAF12 agonist: 14.1*; DAX1 conf: 13.0*; SF1 AF2mut Luc: 9.9*; LXR ag: 1.3; hcDAF12 ag: 17.1*; hgDAF12 ag: 20.3*; LXR ag 2: 0.7

What do the screens show for `Cc1ccccc1NC(=O)c1nn(C)c2c1CS(=O)(=O)c1ccccc1-2`?
FXN GAA850 act: -0.8; DAX1 inh-1: 0.2; hgDAF-12 ag: 2.3; ssDAF-12 act: -1.1; DAX1 inh-2: -0.1; hcDAF12 agonist: -0.1

What do the screens show for `COc1ccccc1C(=O)Nc1nc2cc3c(cc2s1)OCCO3`?
FXN GAA850 act: 3.5; DAX1 inh-1: 0.9

Results for COc1ccc(C2CC(c3ccc4ccccc4c3)=NN2C(=O)COC(=O)C2CCC(=O)N2)cc1 (stereo not given) ?
FXN GAA850 act: 5.9; DAX1 inh-1: 2.1; hgDAF-12 ag: 15.4*; ssDAF-12 act: 1.2*; DAX1 inh-2: 6.7*; hcDAF12 agonist: 10.4*; DAX1 conf: 14.6*; SF1 AF2mut Luc: 6.5*; LXR ag: 1.5; hcDAF12 ag: 6.0*; hgDAF12 ag: 19.5*; LXR ag 2: 0.8

How did Brc1ccc(Br)c2cnccc12 do in these assays?
FXN GAA850 act: 2.0; DAX1 inh-1: 0.4; hgDAF-12 ag: -0.3; ssDAF-12 act: -0.5; DAX1 inh-2: -0.8; hcDAF12 agonist: -0.6

How did C=CCN1[C@H](CO)[C@H](c2ccc(C#CC3(O)CCCC3)cc2)[C@@H]1C#N do in these assays?
hgDAF-12 ag: 0.0; ssDAF-12 act: -1.5; DAX1 inh-2: -0.9; hcDAF12 agonist: -3.4
